In PubChem BioAssay (NCI) one finds growth data, which are given here for 7 compounds.

What all share (assay): NCI-60 one-dose screen, 48 h (100 = growth as untreated, 0 = no growth, -100 = all killed)
Conditions in all cases: 10 µM unless noted

Test [1] has as its system DU-145 prostate.
Test [2] relates to K-562 leukemia.
For test [3], the system named is MALME-3M melanoma.
Test [4] concerns MDA-MB-231 breast.
Test [5] relates to RXF 393 renal.
In test [6] the test system is SF-268 CNS.
Test [7] relates to SF-295 CNS.
Test [8] concerns SF-539 CNS.
Test [9] deals with UACC-257 melanoma.
Test [10] relates to M14 melanoma.
In test [11] the test system is HCT-15 colon.
The subject of test [12] is HT29 colon.
Test [13] concerns SNB-75 CNS.
Test [14] concerns SNB-19 CNS.
The test system of test [15] is U251 CNS.
Test [16] relates to PC-3 prostate.
Test [17] deals with SK-MEL-5 melanoma.
Test [18] has as its system UACC-62 melanoma.
For test [19], the system named is LOX IMVI melanoma.
The test system of test [20] is SK-MEL-28 melanoma.

Compounds without any hit were thinned out: in the full panel of roughly 83,000, 20% have a hit.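 Single-concentration screen, 48 h exposure, 96-well plates. Endpoint: percent growth. Below 10 = active.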 A number with no mark means an inactive call. The source made the active and inactive calls.

On to `N#Cc1c2c(c(N)[nH]c1=O)C(=O)NC2(O)c1ccccc1` (stereo not given), for which the growth in [1] is 105%; in test [2], 98.7%; in test [3], 87.1%; in test [4], 112%; in test [5], 103%; in [6], 105%. In addition, the growth in [7] is 100%; in test [8] it was 104%; in test [9] it was 96.7%; in test [10] it was 100%; in test [11] it was 106%; in test [12], 97%. The growth in [13] is 106%; in [14] it was 114%; in test [15] it was 101%; in test [16], 102%; in test [17] it was 98.6%; in test [18], 107%. Also, the growth in [19] is 98.5%; in test [20] it was 114%.

As for `O=C(NCCNc1nccc(-c2c(-c3cccc(O)c3)nc3sccn23)n1)Nc1cccc(C(F)(F)F)c1`, the growth is 89% in test [1]; 70.6% in test [2]; 23.6% in test [3]; 37.7% in [4]; 26.3% in test [5]; 26.2% in [6]. Besides, the growth was 75.5% in test [7]; 98.5% in [8]; 25.3% in test [9]; -21.7% (active) in test [10]; 84.7% in test [11]; 38.9% in [12]. In addition, the growth is 66.2% in [13]; 89.5% in test [14]; 81.6% in test [15]; 26.7% in [16]; 53.5% in [17]; 29.4% in test [18]. The results for the growth in test [19] and in test [20] were 64.5% and 48.8%, respectively.

Regarding `NC(N)=N/N=C/c1ccc([N+](=O)[O-])cc1`, the growth in test [1] is 125%; in test [2], 117%; in [3] it was 103%; in [4], 101%; in test [5], 102%; in test [6], 103%. Also, the growth was 91.3% in test [7]; 105% in [8]; 102% in test [9]; 105% in [10]; 105% in test [11]; 105% in test [12]. The growth was 83.4% in [13]; 109% in [14]; 105% in test [15]; 94.5% in [16]; 100% in test [17]; 91.6% in test [18]. The growth in [19] was 96%; in test [20] it was 109%.

`O=C(/C=C/c1ccccc1)Oc1ccc(/C=C/c2cc(OC(=O)/C=C/c3ccccc3)cc(OC(=O)/C=C/c3ccccc3)c2)cc1`: the growth in test [1] is 104%; in [2], 94.8%; in test [3], 91.2%; in test [4], 104%; in test [5], 114%; in [6] it was 99.5%. The growth in test [7] is 101%; in test [8], 91.8%; in test [9] it was 81.7%; in test [10] it was 100%; in test [11], 103%; in test [12], 90.1%. The growth in test [13] was 80.5%; in [14] it was 96.2%; in test [15] it was 94.9%; in test [16], 87.5%; in test [17] it was 107%; in test [18] it was 103%. Moreover, the growth is 98.4% in test [19] and 107% in test [20].

`CCCCCCCCCCCCCCCC(=O)NS(=O)(=O)OC[C@H]1O[C@@H](n2cnc3c(N)ncnc32)[C@H](O)[C@@H]1O`: the growth in test [1] is -33.6% (active); in [2], 8.9% (active); in test [3], -51.6% (active); in [4] it was -25.6% (active); in [5], -83.4% (active); in test [6], -42.6% (active). Further, the growth in test [7] was -34.6% (active); in test [8] it was -69.4% (active); in test [9] it was -20.7% (active); in test [10] it was -68.2% (active); in test [11] it was -8.55% (active); in [12], -17.1% (active). Besides, the growth was -41.6% (active) in test [13]; -53.7% (active) in test [14]; -87.5% (active) in [15]; -52.4% (active) in [16]; -88.8% (active) in test [17]; -48.9% (active) in test [18]. Also, the growth is -64.8% (active) in test [19] and -59.7% (active) in test [20].

Turning to `Cc1ccc(/C=C2/C(=O)Nc3cc(Cl)c(-c4csc(N)n4)cc32)cc1`, the growth in [1] is 87.5%; in test [2] it was 9.97% (active); in test [3], 80.4%; in [4], 46.8%; in [5] it was 76.4%; in [6], 71.8%. Also, the growth in [7] is 70.8%; in [8], 81.6%; in test [9], 94.7%; in test [10] it was 52.9%; in test [11], 63.1%; in [12] it was 47.7%. Moreover, the growth was 52.4% in [13]; 55.2% in test [14]; 63.6% in test [15]; 56.8% in [16]; 40.8% in [17]; 50.7% in [18]. In addition, the growth was 58.7% in test [19] and 82.7% in [20].

For the compound `NS(=O)(=O)c1ccc(CCN2C(=O)/C(=C\c3ccc(Cl)cc3)C=C2c2ccc(Oc3ccccc3)cc2)cc1`, the growth in test [1] is 89.4%; in test [2] it was 47.8%; in [3] it was 82%; in [4] it was 72.9%; in test [5], 70.3%; in [6], 82.7%. The growth in [7] was 77.3%; in test [8] it was 97.7%; in test [9], 92.4%; in test [10] it was 73.7%; in [11], 64.8%; in test [12], 65.4%. For the same compound, the growth in test [13] was 77.9%; in [14], 80.3%; in [15], 74.5%; in test [16], 38.6%; in [17] it was 77.4%; in [18] it was 68.8%. Besides, the growth is 81% in [19] and 79.8% in test [20].
